Assay [1] in a line: A CellTox Green Cytotoxicity Assay to monitor cytotoxicity in HEK293 cells - 16 hour (AID 1224888). Also: nearly all actives have a fitted effect of over 35% in size. The procedure, abridged:
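Cytotoxicity was tracked continuously in HEK293 cells by a DNA-binding dye excluded from viable cells. Compounds were transferred in DMSO 5 h after seeding; fluorescence was recorded at intervals up to 40 h.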

Assay [2] can be described thus: qHTS RealTime-Glo MT Cell Viability Assay in HepG2 cells - 0 hour (AID 1224889). Also: nearly all actives have a fitted effect of over 50% in size. The procedure, abridged: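 Tox21 10K library screened in qHTS format on HepG2 cells carrying RealTime-Glo reagents. Compounds were added after a 5 h preincubation, and the luminescent signal from continuous culture was measured repeatedly during 40 h treatment.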
(In qHTS, concentration-response curves come from the screen itself.)

A short description of assay [3]: A CellTox Green Cytotoxicity Assay to monitor cytotoxicity in HepG2 cells - 8 hour (AID 1224890). Also: nearly all actives have a fitted effect of over 45% in size. In a few lines: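 Real-time, homogeneous cytotoxicity readout: dead-cell DNA staining by CellTox Green in HepG2 monolayers, fluorescence measured at timed intervals up to 40 h of continuous compound exposure.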
The nature of assay [4]: qHTS assay to identify small molecule antagonists of the estrogen receptor alpha (ER-alpha) signaling pathway using the BG1 cell line in the presence of 0.1 nM 17-beta-estradiol - cell viability counter screen (AID 1259241). Also: nearly all actives have a fitted effect of over 40% in size. In a few lines:
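Estradiol-stimulated (0.1 nM) VM7Luc4E2 cells exposed to compounds 22 hr; viability measured by fluorescence of cleaved CellTiter-Fluor substrate after 30 min.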

Assay [5] in a line: qHTS assay to identify small molecule antagonists of the androgen receptor (AR) signaling pathway using the MDA cell line in the presence of 0.5 nM R1881 - cell viability counter screen (AID 1259242). Also: nearly all actives have a fitted effect of over 45% in size. In a few lines: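 Cytotoxicity toward MDA-kb2 cells is measured by CellTiter-Fluor live-cell protease fluorescence after 16 hr compound exposure at 37C in the presence of 0.5 nM R1881 stimulator.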

The target of assay [6] is Androgen receptor (Homo sapiens) (UniProt P10275). Put plainly: qHTS assay to identify small molecule antagonists of the androgen receptor (AR) signaling pathway using the MDA cell line in the presence of 0.5 nM R1881 (AID 1259243). Also: nearly all actives have a fitted effect of over 50% in size. Also: potency is read from the fitted curve at half-maximal effect. The procedure, abridged: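 Steps: seed MDA-kb2 cells, incubate 5 hr at 37C; pin-transfer compounds in DMSO; add R1881 to 0.5 nM final; incubate 16 hr; add ONE-Glo, wait 30 min at room temperature; read luminescence.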
Androgen receptor (Homo sapiens), sequence (P10275 whole entry, looked up): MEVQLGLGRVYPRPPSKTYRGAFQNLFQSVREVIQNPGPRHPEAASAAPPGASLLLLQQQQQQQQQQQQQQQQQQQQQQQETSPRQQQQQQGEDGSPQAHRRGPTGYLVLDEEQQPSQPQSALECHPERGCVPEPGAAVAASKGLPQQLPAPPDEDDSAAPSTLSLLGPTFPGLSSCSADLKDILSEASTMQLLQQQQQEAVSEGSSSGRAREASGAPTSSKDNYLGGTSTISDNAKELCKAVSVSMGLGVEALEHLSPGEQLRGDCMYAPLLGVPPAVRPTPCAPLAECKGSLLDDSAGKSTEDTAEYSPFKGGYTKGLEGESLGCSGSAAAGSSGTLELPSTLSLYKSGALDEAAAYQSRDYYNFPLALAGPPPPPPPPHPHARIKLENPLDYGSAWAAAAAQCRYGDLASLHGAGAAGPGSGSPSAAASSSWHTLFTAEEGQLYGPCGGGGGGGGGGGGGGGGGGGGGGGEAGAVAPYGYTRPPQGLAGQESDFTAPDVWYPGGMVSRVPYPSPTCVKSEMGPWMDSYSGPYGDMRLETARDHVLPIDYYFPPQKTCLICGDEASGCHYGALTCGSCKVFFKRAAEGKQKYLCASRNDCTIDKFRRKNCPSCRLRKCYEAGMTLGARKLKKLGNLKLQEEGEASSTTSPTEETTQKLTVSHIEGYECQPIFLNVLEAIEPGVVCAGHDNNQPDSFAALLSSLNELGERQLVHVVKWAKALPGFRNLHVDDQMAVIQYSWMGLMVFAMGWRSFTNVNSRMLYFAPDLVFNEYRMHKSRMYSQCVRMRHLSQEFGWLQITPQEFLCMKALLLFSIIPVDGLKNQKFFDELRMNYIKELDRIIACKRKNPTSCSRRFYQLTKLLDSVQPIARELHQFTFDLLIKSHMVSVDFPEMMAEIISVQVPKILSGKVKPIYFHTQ

A short description of assay [7]: qHTS assay to identify small molecule HDAC inhibitors (AID 1259364). Also: nearly all actives have a fitted effect of over 45% in size. Also: potency is read from the fitted curve at half-maximal effect. The procedure, abridged: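 Homogeneous cell-based luminescent assay of endogenous class I/II HDAC activity; HCT-116 cells, 2 h compound exposure, 30 min HDAC-Glo development at RT.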
Assay [8] can be described thus: qHTS assay to identify small molecule HDAC inhibitors - cell viability counter screen (AID 1259365). Also: series mostly up to about 92 µM; nearly all actives have a fitted effect of over 50% in size. In a few lines:
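After overnight seeding at 1,500 cells per well, wild-type HCT-116 cultures took up compounds in DMSO for 2hr at 37 C. Viable cell content came from luminescence with CellTiter-Glo.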

In assay [9] the target is Estrogen receptor (Homo sapiens) (UniProt P03372). Description: qHTS assay to identify small molecule antagonists of the estrogen receptor alpha (ER-alpha) signaling pathway using the BG1 cell line in the presence of 0.1 nM 17-beta-estradiol (AID 1259244). Also: nearly all actives have a fitted effect of over 50% in size. The procedure, abridged: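 After 5 days in hormone-depleted medium (charcoal-stripped serum, no phenol red), VM7Luc4E2 cells were seeded, incubated 24 h, then co-treated with compound and 0.1 nM (final) estradiol for 22 h before luminescence detection.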
Estrogen receptor (Homo sapiens), sequence (P03372 whole entry, looked up): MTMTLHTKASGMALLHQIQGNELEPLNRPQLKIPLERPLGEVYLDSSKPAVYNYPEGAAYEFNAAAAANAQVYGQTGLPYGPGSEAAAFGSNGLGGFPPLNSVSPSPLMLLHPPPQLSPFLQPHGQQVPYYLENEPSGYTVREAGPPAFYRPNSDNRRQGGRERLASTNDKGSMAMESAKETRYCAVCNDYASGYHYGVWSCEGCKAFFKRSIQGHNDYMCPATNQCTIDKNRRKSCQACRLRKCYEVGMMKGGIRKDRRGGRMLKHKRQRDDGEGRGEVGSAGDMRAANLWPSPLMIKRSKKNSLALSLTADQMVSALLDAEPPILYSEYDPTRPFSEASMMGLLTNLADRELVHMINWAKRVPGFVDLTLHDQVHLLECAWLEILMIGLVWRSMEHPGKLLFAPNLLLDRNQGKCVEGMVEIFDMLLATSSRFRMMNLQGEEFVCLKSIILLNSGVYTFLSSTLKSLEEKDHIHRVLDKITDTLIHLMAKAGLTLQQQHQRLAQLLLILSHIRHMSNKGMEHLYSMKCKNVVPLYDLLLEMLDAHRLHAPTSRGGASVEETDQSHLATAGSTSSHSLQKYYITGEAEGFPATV

Assay [10] can be described thus: qHTS assay to identify small molecule phospholipidosis (PLD) inducers (AID 1259344; active = well fitted curve in the direction sought with a large enough effect; an effect the other way counts as inactive or inconclusive). In a few lines: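 Phospholipidosis is scored by imaging LipidTOX-stained pits in HepG2 cells exposed to compound for 24 h at 37 C; pit counts and integrated intensities per well and per cell serve as outputs.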

The values below come from PubChem BioAssay (Tox21).

A number with no mark means an inactive call. Records with an inconclusive call do not appear. Calls of active or inactive are those of the source. Unless noted, calls follow the shape of the dose curve; as a rule, active = well fitted curve in the direction sought with a large enough effect in the repeat runs; inconclusive = weak or mixed curves; inactive = no such curve, though single readings can be large; an effect the other way counts as inactive or inconclusive.

Take `C=C(C)C(=O)OCCCC`: the Potency entry in [1], in assay [2], in assay [3], in [6] and in assay [7] was “inactive” each time. Further, the result in assay [4], in assay [5] and in [8] was inactive.
For `NNC(=O)OCc1ccccc1`, the Potency result in [1], in [2], in [3], in assay [6] and in assay [7] was “inactive” each time. The result in assay [4], in assay [5], in assay [9] and in assay [8] was inactive.
Consider `CC1(C)C(=O)C(C)(C)C1=O`, for which the Potency result in assay [1], in [2], in [3], in [6] and in assay [7] was “inactive” in each case. Also, the outcome in assay [4], in assay [5] and in assay [8] was inactive.
As for `CN(C)c1cc(NC(=O)CNC(C)(C)C)c(O)c2c1C[C@H]1C[C@H]3[C@H](N(C)C)C(=O)C(C(N)=O)=C(O)[C@@]3(O)C(=O)C1=C2O`, the Potency entry in assay [1], in assay [2], in assay [3], in assay [6], in assay [10] and in assay [7] was “inactive” each time. The outcome in assay [4], in [5], in assay [9] and in assay [8] was inactive.
`CC(C)CC(O)Cc1ccccc1` (stereo not drawn): the Potency entry in assay [1], in [2], in assay [3], in [6] and in [7] was “inactive” each time. Besides, the outcome in assay [4], in [5], in [9] and in assay [8] was inactive.
With `CC(C)(C)NCC(O)COc1cccc2c1CCC(=O)N2` (stereo not drawn), the Potency result in assay [1], in [2], in assay [3], in assay [6], in [10] and in assay [7] was “inactive” throughout. In addition, the result in [4], in assay [5] and in [8] was inactive.
As for `CC(CN1CC(=O)NC(=O)C1)N1CC(=O)NC(=O)C1` (stereo not drawn), the Potency entry in assay [1], in assay [2], in [3], in [6] and in assay [7] was “inactive” in each case. The outcome in assay [4], in [5], in assay [9] and in assay [8] was inactive.
In the case of `O=C(c1ccccc1)c1cccc(O)c1`, the Potency result in [1], in assay [2], in [3] and in [7] was “inactive” throughout. Moreover, the outcome in assay [4], in assay [5], in assay [9] and in [8] was inactive. Also, the Potency in assay [6] is 27.7 µM (active).
As to `CC12CCCC=C1C(=O)OC2=O` (stereo not drawn), the Potency result in assay [1], in [2], in [3], in [6] and in assay [7] was “inactive” in each case. Further, the outcome in [4], in [5] and in assay [8] was inactive.
On to `C/C(=N\O)c1ccc(OCC(=O)N2CCCCC2)cc1`, for which the Potency result in assay [1], in assay [2], in [3], in [6] and in assay [10] was “inactive” throughout. Further, the result in assay [4], in assay [5], in assay [9] and in [8] was inactive. For the same molecule, in [7], the Potency is 8.41 µM (active).
For the molecule `C[C@@H](CN1CC(=O)NC(=O)C1)N1CC(=O)NC(=O)C1`, the Potency entry in assay [1], in assay [2], in [3], in [6], in assay [10] and in [7] was “inactive” throughout. In addition, the result in assay [4], in [5] and in assay [8] was inactive.
As for `C/C(Cl)=C/CCl`, the Potency entry in [1], in assay [2], in assay [3], in [6] and in assay [7] was “inactive” each time. The result in assay [4], in assay [5], in assay [9] and in [8] was inactive.
With `CCOC(=O)[C@H](CCc1ccccc1)N[C@H]1CS[C@H](c2cccs2)CN(CC(=O)O)C1=O`, the Potency entry in assay [1], in assay [2], in [3], in [6], in assay [10] and in [7] was “inactive” each time. The result in assay [4], in [5], in assay [9] and in assay [8] was inactive.
For `C=CCN1CCc2nc(N)sc2CC1`, the Potency result in assay [1], in assay [2], in assay [3], in assay [6], in assay [10] and in assay [7] was “inactive” each time. In addition, the outcome in assay [4], in assay [5] and in assay [8] was inactive.
Regarding `Cc1cc(=O)oc2cc(O[C@@H]3SC[C@@H](O)[C@H](O)[C@H]3O)ccc12`, the Potency result in assay [1], in [2], in [3], in [6] and in assay [7] was “inactive” each time. The result in assay [4], in assay [5], in [9] and in assay [8] was inactive.
For `COCc1nnc(-c2ccc[n+]([O-])c2)n1-c1c(Cl)c(Cl)cc2[nH]c(=O)c(=O)[nH]c12`, the Potency result in assay [1], in [2], in [3], in [6] and in assay [7] was “inactive” throughout. Further, the outcome in assay [4], in [5], in [9] and in [8] was inactive.
As to `CC(C)C(=O)Nc1cccc(C2CN3CCSC3=N2)c1` (stereo not drawn), the Potency entry in assay [1], in assay [2], in [3], in assay [6] and in assay [7] was “inactive” in each case. The outcome in [4], in assay [5], in assay [9] and in assay [8] was inactive.
Regarding `CC(=O)O[C@@H]1CC2C3CCc4cc(OC(=O)c5ccccc5)ccc4C3CCC2(C)[C@H]1OC(C)=O` (stereo partly drawn), the Potency result in assay [1], in assay [2], in assay [3] and in [7] was “inactive” each time. Further, the outcome in [4], in assay [5], in [9] and in [8] was inactive. For the same molecule, the Potency in assay [6] was 10.6 µM (active).
`Nc1cc(S(=O)(=O)O)ccc1O`: the Potency entry in [1], in assay [2], in assay [3], in assay [6] and in [7] was “inactive” in each case. For the same molecule, the result in assay [4], in assay [5] and in assay [8] was inactive.
With `COC(C)(C)CC(C)=O`, the Potency result in assay [1], in [2], in assay [3], in assay [6] and in [7] was “inactive” in each case. Also, the outcome in assay [4], in assay [5] and in assay [8] was inactive.
Take `CC(=O)OC1CCC(C(C)(C)C)CC1` (stereo not drawn): the Potency entry in assay [1], in assay [2], in assay [3], in [6] and in assay [7] was “inactive” in each case. Also, the result in assay [4], in assay [5], in assay [9] and in [8] was inactive.
In the case of `CCc1ncc(C)[nH]1`, the Potency result in assay [1], in assay [2], in assay [3], in assay [6] and in assay [7] was “inactive” each time. In addition, the result in assay [4], in assay [5] and in [8] was inactive.
As to `CC/C=C\CCOC(=O)c1ccccc1`, the Potency entry in assay [1], in assay [2], in assay [3] and in assay [6] was “inactive” in each case. For the same molecule, the outcome in assay [4], in assay [5], in assay [9] and in assay [8] was inactive.
With `COC(=O)c1ccc(NC(C)=O)cc1OC`, the Potency entry in assay [1], in assay [2], in assay [3], in assay [6] and in assay [7] was “inactive” in each case. The result in [4], in assay [5] and in assay [8] was inactive.
As for `CC(=O)/C=C/C=C1/C2CCC(C2)C1(C)C` (stereo not drawn), the Potency entry in [1], in [2], in assay [3], in assay [6] and in assay [7] was “inactive” each time. The result in assay [4], in assay [5] and in assay [8] was inactive.
As to `N#Cc1cc(NC(=O)C(=O)O)c(Cl)c(NC(=O)C(=O)O)c1`, the Potency entry in assay [1], in assay [2], in assay [3], in [6] and in assay [7] was “inactive” each time. The outcome in assay [4], in assay [5], in assay [9] and in [8] was inactive.
